Compound activity as filed in PubChem BioAssay.
TROY NFkB inh: inhibitors of TROY-dependent NF-kB signaling. Q293 LMP1-TROYcd NF-kB luciferase reporter, 4 h. inhibition, % at 10 µM. 360,000 tested, 0.98% active;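 active means compounds whose plate-normalised and pattern-corrected inhibition of the luciferase reporter signal at the single screening dose is 50% or more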
EBV LMP1 NFkB: inhibitors of Epstein-Barr LMP1-induced NF-kappaB reporter | LMP1-induced NF-kappaB luciferase reporter cells, luminescence | inhibition, % at 12.5 µM | 350,000 tested, 0.69% active | AID 504558; in the data active means inhibition above about 41%;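 further: 0% = neutral control wells and 100% = reference inhibitor control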
TWEAK-Fn14 inh: TWEAK-Fn14 signaling inhibition. TWEAK-stimulated Fn14 reporter cells, luciferase luminescence, 8 h. 360,000 tested, 2% active. AID 1159606. inhibition, % at 10 µM; in the data active means inhibition above about 50%
Shn3 3UTR inh: inhibitors of Schnurri-3 3'UTR reporter in osteoblasts. Clone20 osteoblast Shn3 3'UTR firefly luciferase, 24 h. inhibition, % at 12.5 µM. 360,000 tested, 0.52% active. AID 588674;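 active means mean inhibition of at least 75% with every replicate also reaching 75%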;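 further: 0% = median of neutral control wells and 100% = pilot-screen positive control compound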
TRPM1 prom inh: inhibitors of MITF-driven TRPM1 promoter in melanoma cells; SK-MEL-5 TRPM1 promoter luciferase, 24 h; inhibition, % at 12.5 µM; 330,000 tested, 0.83% active;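 active means mean inhibition across replicates of 60% or more, whatever share of single replicates reaches that level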
Peg3 prom inh: Peg3 promoter activity inhibition | HeLa PEG-Prom luciferase reporter, luminescence, overnight | inhibition, % at 20 µM | AID 588405 | 360,000 tested, 1.7% active;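 active means inhibition of at least 50% at 20 µM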
* hit, by the source's call; x = no result given. Compounds with a hit are over-represented: about 4.1% of the library has one in this group of screens.

SMILES	TROY NFkB inh	EBV LMP1 NFkB	TWEAK-Fn14 inh	Shn3 3UTR inh	TRPM1 prom inh	Peg3 prom inh
CC(C)(C)OC(=O)[C@H](Cc1ccccc1)NC(=O)c1nc[nH]c1C(=O)N[C@@H](CCCCN)C(=O)OC(C)(C)C	6	6	11	0	18	103*
COc1ccc(C(=O)Nc2ccc(S(=O)(=O)N3CCc4ccccc43)cc2)cc1	22	0	80*	38	-9	28
CCOC(=O)c1ccccc1NC(=O)CSc1nc2ccccc2c(=O)n1CCCN1CCOCC1	-1	-17	-10	-13	-6	19
COc1ccc(CCNC(=O)c2ccccc2NC(=O)CN2CCN(c3ccccc3O)CC2)cc1	24	9	41	1	2	52*
CCN(CC(=O)Nc1ccccc1OC)C(=O)CN1C(=O)NC(C)(c2ccc3ccccc3c2)C1=O (centres undefined)	5	-6	5	-5	-6	13
COc1ccc(CCNC(=O)C(=O)c2cn(CC(=O)N3CCCC3)c3ccccc23)cc1	0	-1	-2	3	x	-15
COC(=O)C1=CN(Cc2ccccc2)C=C(C(=O)OC)C1c1cc(F)ccc1F	-2	-4	1	27	5	17
C[C@H](CO)N1C[C@H](C)[C@@H](CN(C)S(=O)(=O)c2ccccc2)Oc2ccc(NC(=O)Nc3ccc(C(F)(F)F)cc3)cc2C1=O	36	-6	61*	-1	-3	24
O=[N+]([O-])c1ccccc1OCCOCCOc1cccc2cccnc12	87*	-8	75*	9	9	-8
C[C@H]1C[C@H]2[C@@H]3CCC4=CC(=O)C=C[C@]4(C)[C@@]3(F)[C@@H](O)C[C@]2(C)[C@@]1(O)C(=O)CO	27	45*	-17	72	-22	2
CN(Cc1c(F)cccc1Cl)C(=O)c1ccc2ccccc2n1	-3	-3	14	13	5	7
CCOC(=O)c1sc(NC(=O)c2cc(-c3ccc(C)cc3)nc3ccccc23)c(C#N)c1C	49	5	62*	13	26	2
CCCN1C(=O)C2(SC(NC(C)=O)=NN2C(C)=O)c2cc(C)cc(C)c21 (centres undefined)	-3	54*	-6	x	-1	8
CCCCOC(=O)c1ccc(NC(=S)N2CCN(c3ncc4c(=O)c(C(=O)O)cn(CC)c4n3)CC2)cc1	27	-3	63*	-7	43	-6
CCCCCC[N+](C)(C)CCSSCC[N+](C)(C)CCCCCC	1	-5	1	-6	-2	-8
Cc1cc([N+](=O)[O-])ccc1NC(=O)CSc1nnc(C)n1C	-22	-6	58*	1	-12	1
O=C(Nc1ccccn1)c1onc2c1CCCC2	59*	41*	89*	39	7	32
COc1cc(CNCCc2c[nH]c3ccccc23)ccc1OCc1ccccc1F	-6	12	-17	16	2	7
Cc1cc(=O)oc2ccc(OC(=O)c3cccc(S(=O)(=O)N4CCOCC4)c3)cc12	39	1	101*	5	-4	-10
O=C(COC(=O)/C=C/c1ccc(OC(F)F)cc1)Nc1ccc2[nH]c(=O)[nH]c2c1	-12	-28	-25	97*	-10	18
NC(=N\N=Cc1ccccc1)/C(N)=N/N=Cc1ccccc1	-42	x	-28	-39	x	-78
Brc1ccc(CNc2ccc3ncccc3c2)cc1	3	-20	35	-1	-4	-357
O=C(CCNC(=O)c1ccc([N+](=O)[O-])cc1)Nc1cccc(S(=O)(=O)N2CCCCCC2)c1	-13	4	-30	17	8	8
Cc1ccc(NC(=O)Cn2nc(C)c(S(=O)(=O)N(C)C)c2C)cc1C	24	-8	1	x	-2	6
Cc1ccnc(SCc2ccc(C(=O)O)cc2)n1	-12	-2	108*	-2	-6	-2
SMILES	TROY NFkB inh	EBV LMP1 NFkB	TWEAK-Fn14 inh	Shn3 3UTR inh	TRPM1 prom inh	Peg3 prom inh
COc1ccccc1N(CC(=O)Nc1ccc2c(c1)OCO2)S(=O)(=O)c1ccccc1	6	9	13	-13	7	26
O=C1[C@@H]2Cc3c([nH]c4ccccc34)C(c3cccc([N+](=O)[O-])c3)N2C(=O)CN1C1CCN(Cc2ccccc2)CC1 (some centres undefined)	-7	-16	22	-5	24	12
Cc1ccc(-c2cc(C(=O)N3CCCC3)no2)cc1	50*	22	83*	43	9	-15
Cc1ccc(S(=O)(=O)N2CCN(Cc3nc4ccccc4[nH]3)CC2)cc1C	53*	-7	-4	15	-13	-2
Cc1ccc2nc(-c3ccc(NC(=O)CN(c4ccccc4C)S(C)(=O)=O)cc3)sc2c1	-10	-75	53*	2	-46	-160
O=C(c1ccco1)N1CCN(C(=O)c2cnn(-c3ccc(Cl)cc3)c2C2CCNCC2)CC1	-10	-5	6	-16	-6	-12
COc1ccc(Br)cc1/C=N/NC(=O)c1ccc(COc2ccc3c(c2)CCC3)o1	-47	-7	-23	-17	-12	-5
COc1ccccc1-c1oc2ccccc2c1C#CC1(N)CCCCC1	-7	-12	-1	-41	25	72*
CCc1cc2c(SCC(=O)N3CCCC3=O)ncnc2s1	-37	-2	9	-3	-4	-12
CN(C)CCCN(C(=O)c1ccc(Br)s1)c1nc2cc3c(cc2s1)OCCO3	-8	-25	0	-17	17	-25
Cc1ccc(S(=O)(=O)N2CCOCC2)cc1-c1n[nH]c(=S)n1-c1ccccc1	-1	-3	2	3	-3	4
COc1ccc(CC(=O)OCC(=O)N2CCN(S(=O)(=O)c3ccc(C)cc3C)CC2)cc1	6	69*	-6	-16	-1	2
CCc1ccc(/C=C2\SC(=S)N(CCCC(=O)N(CCO)c3ccccc3)C2=O)cc1	35	10	36	8	x	76*
c1ccc(NC2=NCCN2CCC2CCCCC2)cc1	-6	2	9	5	3	-10
CCN(Cc1ccccc1)S(=O)(=O)c1ccc(C(=O)N(CCCN(C)C)c2nc3cc(OC)ccc3s2)cc1	20	0	-8	9	63*	-11
CC(=O)Nc1cccc(N(C)S(C)(=O)=O)c1	-11	4	3	-6	-2	1
O=C(NCc1ccc2c(c1)OCO2)C(=O)NCC1OCCCN1S(=O)(=O)c1ccc(F)cc1 (centres undefined)	0	1	-21	21	3	4
Cc1ccc(NC(=O)c2cc(C(C)(C)C)nn2Cc2ccccc2)cc1	8	0	-32	3	3	3
Cc1cccc(-n2c(O)c(C=Nc3ccc4c(c3)OCO4)c3ccccc3c2=O)n1	-9	-3	17	13	0	2
COc1cc(C=c2c3ccccc3n3c2cc(-c2ccccc2)[n+]3C)cc(OC)c1OC	8	7	17	0	65*	38
Cc1sc(N)nc1-c1ccc2c(c1)OCCO2	12	-10	-6	-19	-17	-86
Oc1ccc(C[C@H]2CNC(=S)N2CC2CCCN2C[C@H](Cc2ccccc2)N2C[C@H](Cc3ccc(O)cc3)N(CC3CCCCCC3)C2=S)cc1 (some centres undefined)	-1	5	41	29	9	45
